Measurements from PubChem BioAssay AID1422 (Emory University Molecular Libraries Screening Center, 2008).
Several values for one entry are separate records, joined by “and”; a condition that tells them apart may be missing. Equal entries are not always repeated. Out of some 260,000 compounds screened, about 1,300 (0.5%) were called active.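 How the source made its calls: active means percent inhibition above 40 after rounding to a whole number; inactive means the rest.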 Only a selection was taken, and actives are over-represented in it overall. A structure can be active in one record and inactive in another.

Target: Prostaglandin E2 receptor EP2 subtype (Homo sapiens) (UniProt P43116)
Sequence (P43116 whole entry, looked up): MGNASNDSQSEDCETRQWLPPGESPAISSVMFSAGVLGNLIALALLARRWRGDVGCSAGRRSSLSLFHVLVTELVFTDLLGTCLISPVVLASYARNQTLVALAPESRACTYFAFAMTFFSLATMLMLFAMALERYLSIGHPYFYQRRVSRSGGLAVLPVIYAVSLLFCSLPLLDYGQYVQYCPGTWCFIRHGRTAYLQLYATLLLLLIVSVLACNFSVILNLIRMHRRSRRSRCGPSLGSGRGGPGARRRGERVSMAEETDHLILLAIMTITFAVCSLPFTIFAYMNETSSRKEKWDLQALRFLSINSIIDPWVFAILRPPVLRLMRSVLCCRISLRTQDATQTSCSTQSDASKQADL
Assay: human EP2 receptor antagonists, primary screen, TR-FRET cAMP, C6 glioma cells (AID 1422);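 further: rat C6 glioma host cells with rolipram phosphodiesterase inhibitor present; the protocol text gives 20 µM as final concentration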
Conditions: C6 glioma cells expressing human EP2, cAMP TR-FRET; at 25 µM; stronger effect = higher value; cells stimulated with saturating PGE2

inhibition, active:
COC(=O)/C=C\C(=O)Nc1cccc([N+](=O)[O-])c1 113%
O=[N+]([O-])c1cc(Br)c(O)c(/C=N/Nc2nc3ccccc3s2)c1 77%
COc1ccc(-c2cc(C(F)(F)F)nc(SCC(=O)N3CCCCC3C)n2)cc1 (centres undefined) 52.4%
COc1ccc2[nH]c3cc4c(=O)c5cc(OC)ccc5[nH]c4cc3c(=O)c2c1 49.6%
O=C(O)c1c(Br)c(Br)c(Br)c(Br)c1C1c2ccc(O)cc2Oc2cc(O)ccc21 46.5%
NC(N)=N/N=C/c1ccc(OCc2ccc(Cl)cc2Cl)cc1 97.3%
C=CS(=O)c1sc(Cl)c(N2CCOCC2)c1[N+](=O)[O-] (centres undefined) 116%
O=C(Nc1ccccc1)c1nnsc1S(=O)(=O)c1ccc(Cl)cc1 114%
CC(C)OCCCNc1ncnc2c1[nH]c1ccc(F)cc12 46.2%
COc1ccc(NC(=O)CSc2nnc3c4c5c(sc4ncn23)CC(C)CC5)cc1 (centres undefined) 46.8%
CC1=CC(C)(C)N(C(=O)CSc2nnc(-c3ccccc3)o2)c2ccc(C)cc21 45.4%
CC(Nc1nc(N2CCCC2)nc2ccccc12)c1ccccc1 (centres undefined) 48.2%
O=c1[nH]c2ccccc2n2c(-c3ccccc3)nnc12 82.1%
COc1ccccc1CSc1ncc(-c2ccc([N+](=O)[O-])cc2)[nH]1 85.8%
COc1ccc(NS(=O)(=O)c2ccc(NC(=S)NC(=O)/C=C/c3ccc(C)cc3)cc2)nn1 63.2%
COc1ccc2[nH]c(=O)c(CN(Cc3ccco3)S(=O)(=O)c3c(C)ccc4nsnc34)cc2c1 46.1%
Fc1ccc2[nH]c3c(N4CCSCC4)ncnc3c2c1 59.2%

inhibition, inactive:
COc1cc(C=C2C(=O)OC3(CCCC3)OC2=O)ccc1OCc1ccccc1F 13.4%
COc1ccc(OCCCC(=O)Nc2nc(-c3ccc(OC)cc3)cs2)cc1 12.9%
Cc1cc2nc(-c3ccc(SCC(=O)N4CCCCC4C)nc3)[nH]c2cc1C (centres undefined) 12.4%
COCCn1c(N2CCCC2)nc2c1c(=O)n(C)c(=O)n2C 7.42%
COCCNS(=O)(=O)c1ccc2[nH]c(=O)[nH]c2c1 9.6%
O=C(O)CC1=C(Nc2ccccc2)C(=O)N(c2ccccc2)C1c1ccc(Cl)cc1 (centres undefined) 5.93%
O=C(NC1CCN(Cc2ccccc2)CC1)c1c(F)cccc1F 2.64%
CN1CCN(C(c2ccc(Cl)cc2)c2nnnn2Cc2ccco2)CC1 (centres undefined) 13.3%
CCCc1nc2ccccc2n1CC(O)COc1ccc(F)cc1 (centres undefined) 10.9%
Cc1nn(CCC(=O)NC2(c3ccccc3)CCCC2)c(C)c1C 7.61%
Cc1nnc2sc(-c3ccc(NC(=O)c4ccc(Br)o4)cc3)nn12 15%
COc1ccc2c(c1)N(C)/C(=c1\s/c(=C3\SC(=S)N(C)C3=O)n(C)c1=O)S2 17.4%
CCOc1ccc(-n2nnnc2SCC(=O)Nc2ccc(C)c(NC(=O)CC)c2)cc1 10.6%
CC(NC(=O)C1CCN(c2nc3ccccc3n2C)CC1)c1ccccc1 (centres undefined) 7.13%
COc1ccc(CNC(=O)C2C3CCC4(CN(CCc5ccccc5)C(=O)C24)O3)cc1 (centres undefined) 8.25%
COc1ccc2nc(Nc3nc(-c4cc5ccccc5oc4=O)cs3)sc2c1 6.47%
CC1CCN(C(=O)CN(C)S(=O)(=O)c2ccc(F)cc2)CC1 7.13%
Cc1nc2c(c(=O)[nH]1)CCN(C(=O)Cn1c3ccccc3c3ccccc31)C2 7.09%
CCn1cc(C(=O)N2CCC(n3c(C)nc4sc(C)c(C)c4c3=O)CC2)cn1 -0.97%
CC1=NN(Cc2ccccc2)C(=O)/C1=C/c1ccc(N(C)C)cc1 18.2%
CCCC(c1nnnn1C1CCCCC1)N1CCN(c2ccccc2)CC1 (centres undefined) 5.51%
N#CC1=C(N)Oc2cc(O)ccc2C1C1CCCCC1 (centres undefined) 7.43%
COc1ccccc1CNS(=O)(=O)c1ccc(S(=O)(=O)N2CCC(C)CC2)cc1 4.43%
O=C(Nc1ccccc1Cl)c1ccc2nsnc2c1 5.72%
Cc1ccc(CNS(=O)(=O)c2cccc(S(=O)(=O)N3CCCC3)c2)cc1 10.8%
Cc1ccc(NC(=O)CSc2nnc(-c3ccncc3)n2C2CCCCC2)c(C)c1 15.8%
COC(=O)c1ccccc1NC(=O)CSc1nnnn1C 9.91% and 10.9%
Cc1cc(C)c2[nH]c(C)c(CN(C)Cc3ccccc3)c(=O)c2c1 12%
CC(Sc1nnc(-c2cccnc2)n1-c1ccccc1)C(=O)Nc1ccc(N)cc1 (centres undefined) 14.6%
CC(C)(C)NC(=O)Cn1nc(-c2nccc3ccccc23)oc1=O 2.81%
COc1ccc(-n2nnnc2SCC(=O)Nc2ccc(N(C)C)cc2)cc1 8.77%
CC(C)(C)C1=NN(CC(=O)NCc2ccncc2)C(=O)c2cc3ccccc3n2C1 4.49%
Cc1cc(C)cc(-c2nnc(SCC(=O)N3c4ccccc4CC3C)o2)c1 (centres undefined) 15.9%
COc1ccc(N(CC(=O)N2CCN(c3ccc(F)cc3)CC2)S(C)(=O)=O)cc1 6.08%
COC(=O)c1ccccc1NC(=O)CSc1nnc2c(C)cc3cc4c(cc3n12)OCCO4 7.88%
CC(NC(=O)Nc1ccccc1)C(c1cccs1)N1CCN(c2ccccc2)CC1 (centres undefined) 6.9%
CCOc1cc(-c2cc(-c3ccc(OC)cc3)nc(N)c2C#N)ccc1O 13.6% and 5.97%
CCN1CCN(C(=O)Nc2cccc(Cl)c2)CC1 10.7%
CCc1nnc(NC(=O)CSc2nnnn2-c2ccc(F)cc2)s1 7.48%
O=c1[nH]c2cc3c(cc2cc1C(c1nnnn1C1CCCCC1)N1CCCCC1)OCCO3 (centres undefined) 6.82%
CCn1cc(/C=C/c2nc3ccccc3c(=O)n2C)c2ccccc21 16.1%
CC(C)C(NC(=O)OCc1ccccc1)C(=O)OCC(=O)N1C(C)CCCC1C (centres undefined) 12.2%
Cc1ccccc1NC(=S)Nc1cccc([N+](=O)[O-])c1 10.2%
CC(Nc1nc(N2CCOCC2)nc2ccccc12)c1ccccc1 (centres undefined) 7.73%
O=C(Nn1c(-c2ccccc2)nc2ccccc2c1=O)c1ccc([N+](=O)[O-])cc1 6.91%
CNc1ncnc2c1ncn2[C@@H]1O[C@H](CO)[C@H](O)C1O (some centres undefined) 13.5%
COc1ccc(CN(Cc2cccnc2)C2CC(C)(C)NC(C)(C)C2)cc1OC 9.23%
COC(=O)C(C)NC(=O)COc1ccc2ccccc2c1 (centres undefined) 8.28%
COC(=O)c1c(NC(=O)Cc2cccs2)sc(C(=O)Nc2cccc(Cl)c2)c1C 8.6%
COc1ccccc1NC(=O)CSc1ncnc2sc3c(c12)CCC(C)C3 (centres undefined) 15.3%
COc1cc(NC(=O)CSc2nnc3c(n2)[nH]c2ccccc23)cc(OC)c1 9.57%
O=C(O)COc1c(Cl)cc(Cl)c2cccnc12 16.4%
CC(=O)Nc1ccc(S(=O)(=O)N2CC=C[C@@H]2C(=O)NCCc2ccccc2)cc1 8.27%
O=C(/C=C/c1ccc(Cl)c([N+](=O)[O-])c1)c1ccc(O)cc1 2.09%
COc1cc(OC)c(OC)cc1/C=N/Nc1ncnc2c1[nH]c1ccc(C)cc12 5.82%
O=C(O)C1CCN(C(=O)OCc2ccccc2)CC1 7.11%
COc1ccccc1NC(=S)N(Cc1cc2cccc(C)c2[nH]c1=O)CC1CCCO1 (centres undefined) 15.9%
Cc1cccc(NC(=S)N(Cc2cc3ccc(C)c(C)c3[nH]c2=O)CC2CCCO2)c1 (centres undefined) 8.93%
Cc1nnc(NC(=O)CN2CCN(C3CCCCC3)CC2)s1 13.3%
C=COCCNC(=O)Cn1nc(C)n2c(cc3occc32)c1=O 7.9%
COc1nc(C)c(CC(=O)NC2(c3cccc(F)c3)CCCC2)c(OC)n1 13.3%
CCCc1[nH]nc2c1C(C1CC=CCC1)C(C#N)=C(N)O2 (centres undefined) 3.84%
Cc1ccc(-n2c(SCC(=O)NC(C)(C)C)nnc2-c2cccnc2)cc1C 15.1%
CCn1c(C)cc2cc(NC(=O)CCCn3nc(C)cc3C)ccc21 6.1%
Cc1ccc(-c2nc(C)sc2CC(=O)O)cc1 8.08%
CCOC(=O)N1CCN(C(=O)COc2ccc(Cl)cc2C)CC1 12.7%
COc1ccc(N(Cc2cc3cc(OC)ccc3[nH]c2=O)S(C)(=O)=O)cc1 6.17%
O=C(CN1CCC(n2nnc3cc(F)ccc32)CC1)Nc1cccc(F)c1 10.2%
COc1ccc2c(c1)NC1(CCN(C(=O)c3ccc(Cl)nc3)CC1)c1cccn1-2 13%
Cn1c(=O)c2c([nH]c(=O)n2Cc2cccc3ccccc23)n(C)c1=O 11.4%
Cc1sc2nc(C(C)C)nc(SCC(=O)NCc3ccccc3)c2c1C 4.54%

inhibition, 90.2% (active) and 26.4% (inactive):
CCc1ccc2nc3sc(C(=O)Nc4nnc(CC)s4)c(N)c3cc2c1
